Screening results: PubChem, National Center for Advancing Translational Sciences (NCATS)
CHX counter: affects cycloheximide protein synthesis inhibition readout, counter-screen; cell reporter, cycloheximide protein synthesis inhibition counterscreen; max response, %; actives 12% (n = 300,000); in the data active = max response mostly above about 13%, no sharp cut-off; inactive = mostly below about 14%; also: read at 38.3 µM for the half of the compounds with a filed dose; 0% is about no effect
Shiga inhibitor: inhibitors of Shiga toxin in Vero cells | Vero cells, Shiga toxin protein synthesis inhibition reporter | inhibition, % at 38.7 µM | actives 9.2% (n = 290,000); in the data active = inhibition mostly above about 28%, no sharp cut-off; inactive = mostly below about 43%; also: 0% is about no effect
RE007 growth inh: less growth of the S. pombe RE007 Vpr strain; S. pombe RE007 Vpr strain, BacTiter-Glo ATP luminescence, 24 h; Potency, µM (top dose mostly 92.2 µM), for the others: top-dose activity change, negative = less growth, hits mostly inhibitors; actives 0.21% (n = 360,000); AID 651644; active = well fitted falling curve with a large enough effect; inconclusive = small, poorly fitted or top-dose-only effect; inactive = no such curve, though single readings can be large or run the other way; also: potency is read from the fitted curve at half-maximal effect; % is scaled to controls: 0 for no effect and ±100 for the full control effect; nearly all actives have a fitted effect of over 50% in size
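Fission yeast RE007 carrying one integrated HIV-1 vpr copy, seeded at OD 0.01 in PMG+AL medium with 23 nL pinned compound. Grown 24 h at 30 degrees; viability read by BacTiter-Glo luminescence after 5 min.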
LmPK inh: LmPK (Leishmania mexicana) enzyme inhibition. actives 0.37% (n = 290,000). Q27686. purified LmPK, Kinase-Glo ATP luminescence, 1 h. Potency, µM (series often up to 57.5 µM), for the others: top-dose activity change, negative = inhibition, usual class: inhibitors; also: potency is read from the fitted curve at half-maximal effect; % is scaled to controls: 0 for no effect and ±100 for the full control effect
Target sequence (Q27686 whole entry, looked up): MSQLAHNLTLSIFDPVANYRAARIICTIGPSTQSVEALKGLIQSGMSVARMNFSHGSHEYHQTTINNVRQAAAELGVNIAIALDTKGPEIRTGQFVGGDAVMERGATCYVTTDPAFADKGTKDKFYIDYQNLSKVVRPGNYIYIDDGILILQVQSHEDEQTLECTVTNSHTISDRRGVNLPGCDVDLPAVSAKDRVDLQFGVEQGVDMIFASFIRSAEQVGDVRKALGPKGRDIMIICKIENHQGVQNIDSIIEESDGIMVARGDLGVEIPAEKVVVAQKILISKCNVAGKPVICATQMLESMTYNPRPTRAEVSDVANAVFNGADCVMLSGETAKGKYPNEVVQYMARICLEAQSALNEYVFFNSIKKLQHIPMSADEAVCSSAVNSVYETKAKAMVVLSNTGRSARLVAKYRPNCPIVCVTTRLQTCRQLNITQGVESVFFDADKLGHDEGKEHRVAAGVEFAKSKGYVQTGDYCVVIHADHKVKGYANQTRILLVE
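Screened at intermediate enzyme activity to detect both inhibitors and activators: LmPK at 0.1 nM, with a 0.5 nM enzyme column as activation reference. PEP 0.5 mM, ADP 0.1 mM; ATP detected by luminescence after 1 h.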
Tb PYK inh: T. brucei pyruvate kinase inhibition; Potency, µM (highest dose often 76.8 µM), without a hit: top-dose activity, negative = inhibition, most hits filed as inhibitors; TbPYK enzyme, Kinase-Glo Plus ATP luminescence, 45 min; actives 0.12% (n = 410,000); AID 624173; Q57TT1; also: potency is read from the fitted curve at half-maximal effect; % is scaled to controls: 0 for no effect and ±100 for the full control effect; nearly all actives have a fitted effect of over 50% in size
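Luminescence from Kinase-Glo Plus, added after a 45-minute room-temperature reaction, served as the end-point read-out. The enzyme and substrate were preincubated with compound before ADP (130 uM final) initiated turnover. Concentration-effect curves came from normalized qHTS data.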
FBPA Giardia inh: blocks Giardia fructose-bisphosphate aldolase activity; Potency, µM (highest dose often 59.6 µM), for the others: at the top dose activity, negative = inhibition, most hits filed as inhibitors; actives 0.71% (n = 290,000); A8B2U2; purified Giardia FBPA; also: potency is read from the fitted curve at half-maximal effect; % is scaled to controls: 0 for no effect and ±100 for the full control effect; nearly all actives have a fitted effect of over 55% in size
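40 nM FBPA preincubated 10 min at RT with compound (up to 57.5 uM final), then substrate plus GAPDH/TPI/NAD/arsenate coupling and diaphorase/resazurin added. Fluorescence read after 20 min at RT, 525/598 nm.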
Numbers without * were called inactive; ? = inconclusive; nt = not tested or not shown; [ ] = remark or other dose. The sample as a whole holds a higher share of hits than the screen did. Unless noted, calls follow the shape of the dose curve; as a rule, active = well fitted curve in the direction sought with a large enough effect; inconclusive = small, poorly fitted or top-dose-only effect, or another doubt; inactive = no such curve, though single readings can be large; an effect the other way counts as inactive or inconclusive.

SMILES | CHX counter | Shiga inhibitor | RE007 growth inh | LmPK inh | Tb PYK inh | FBPA Giardia inh
COc1ccc(-c2noc(COc3ccc4c(c3)OCO4)n2)cc1 | -4 | 7 | -12% | 2% | 3% | 4%
COc1ccc2cc(C(=O)NCc3ccco3)c(=Nc3ccc(C(=O)O)cc3)oc2c1 | 55* | 112* | -3% | 2% | 2% | 4%
O=c1c2cn[nH]c2nc(SCc2ccccc2F)n1-c1ccc(Br)cc1 | -3 | -10 | -7% | 11% | -1% | -2%
CCOc1ccc(C(=O)Nc2ccc(C(=O)OCc3cc(=O)n4ccsc4n3)cc2)cc1 | nt | nt | nt | nt | -1% | nt
O=C(NNC1=C(C(=O)C(F)(F)F)CCC1)c1ccc(Br)cc1 | 11 | 24 | -6% | 1% | -1% | -7%
CN(C)S(=O)(=O)c1cccc(-c2nnc(SCC(=O)NCCCCCC(=O)O)n2-c2ccc(F)cc2)c1 | 14 | 32* | -19% | 0% | ? | 0%
Cc1cc(=O)n(CC(=O)NCCC(C)C)c2c1c(C)nn2C | nt | nt | nt | nt | 5% | nt
COc1ccc(NC(=O)c2ccc(COc3ccccc3)o2)c(OC)c1 | 3 | -5 | -6% | -3% | -9% | -3%
O=C(NN=C1CCCCCC1)c1cccnc1 | 31* | 84* | -3% | 4% | 0% | -5%
CC(C)Cc1nnc(NC(=O)CSc2ccccn2)s1 | 23* | 19 | -6% | 5% | -7% | -10%
O=C(Nc1ccccc1)N1CCSc2ccccc21 | 4 | 22 | -3% | 1% | -3% | -3%
Nc1cnccc1C(=O)O | -7 | 18 | -5% | -7% | -5% | 13µM*
CN1c2ccccc2-c2nc(SCC(=O)Nc3ccccc3C(F)(F)F)ncc2S1(=O)=O | nt | nt | nt | nt | -4% | nt
COC(=O)c1sc(=S)sc1C(=O)OC | -3 | -7 | 32µM* | 3% | -12% | -6%
O=C(OCc1csc(-c2ccccc2)n1)c1ccc(O)cc1 | 37* | 116* | 22% | -4% | 4% | 1%
Cc1occc1C(=O)Nc1ccc(S(=O)(=O)N2CCCC2)cc1 | 9 | 29* | -5% | -15% | -5% | 0%
O=C(O)COn1c(-c2ccc(Cl)cc2)nc2ccc(Cl)cc21 | 15 | 87* | -17% | 0% | -1% | ?
COc1cc(/C=C2\SC(=S)N(Nc3ccccc3)C2=O)ccc1O | 51* | 62* | 3% | -21% | -29% | 2%
O=C(Nc1ccc(CN2CCOCC2)cc1)c1ccc(Br)cc1 | 17* | 31 | -7% | 3% | 3% | 12%
O=C(/C=C/c1ccc(Cl)cc1Cl)N1CCN(c2ccccc2[N+](=O)[O-])CC1 | 9 | 18 | 4% | 2% | 0% | -16%
O=S(=O)(Nc1ccc(S(=O)(=O)N2CCCCCC2)cc1)c1cccs1 | -5 | -4 | 7% | 4% | -5% | 15%
COc1ccc(N2CCN(Cc3nc4c(c(=O)n(C)c(=O)n4C)n3C(C)C)CC2)cc1 | nt | nt | nt | nt | 0% | nt
COc1ccc(-c2csc(NC(=O)c3ccccc3F)n2)cc1 | 15* | nt | 12% | 1% | 5% | 14%
CCCSc1nc(N)nc(-c2cccs2)c1C#N | 35* | 84* | ? | -1% | -7% | 1%
O=c1[nH]c2cc([N+](=O)[O-])cc([N+](=O)[O-])c2[nH]c1=O | -9 | -10 | nt | nt | nt | -10%
SMILES | CHX counter | Shiga inhibitor | RE007 growth inh | LmPK inh | Tb PYK inh | FBPA Giardia inh
COc1ccc(/C=N\Nc2ccccn2)c(OC)c1 | 39* | 43 | -6% | 0% | 3% | 18%
CC1CCN(c2ccc(-c3nc(C(C)C)no3)cc2[N+](=O)[O-])CC1 | nt | nt | nt | nt | 0% | nt
CCc1ccc(C(=O)OCC(=O)N2CCCCCC2)cc1 | nt | nt | -15% | nt | 1% | nt
Cc1cccc(C(=O)Nc2sc(C)c(-c3ccccc3)c2C#N)c1 | 41* | 59* | 1% | -3% | -5% | -4%
O=C(NC(=S)NCCN1CCOCC1)c1ccc(F)cc1 | -2 | 44* | -22% | -10% | 13% | 0%
Cc1c(Cl)c(C(=O)N2CCCc3ccccc32)nn1C | 16 | 47* | 22% | -2% | -4% | 1%
